Source: PubChem BioAssay
This is a sample that favours compounds with a hit; in the whole collection about 0.81% have one here.
TRPML1 ag = qHTS for Agonists of the Human Mucolipin Transient Receptor Potential 1 (TRPML1); Mucolipin-1 (Homo sapiens), Q9GZU1; TRPML1-expressing cells, Ca2+ dye fluorescence, FDSS; activation, % (no concentration beside the values); actives 0.12% (n = 410,000); AID 624414, 2012; in the data active means activation above about 50%; inconclusive means mostly about 30% to 49%; further: 0% is about no effect
Target sequence (Q9GZU1 whole entry, looked up): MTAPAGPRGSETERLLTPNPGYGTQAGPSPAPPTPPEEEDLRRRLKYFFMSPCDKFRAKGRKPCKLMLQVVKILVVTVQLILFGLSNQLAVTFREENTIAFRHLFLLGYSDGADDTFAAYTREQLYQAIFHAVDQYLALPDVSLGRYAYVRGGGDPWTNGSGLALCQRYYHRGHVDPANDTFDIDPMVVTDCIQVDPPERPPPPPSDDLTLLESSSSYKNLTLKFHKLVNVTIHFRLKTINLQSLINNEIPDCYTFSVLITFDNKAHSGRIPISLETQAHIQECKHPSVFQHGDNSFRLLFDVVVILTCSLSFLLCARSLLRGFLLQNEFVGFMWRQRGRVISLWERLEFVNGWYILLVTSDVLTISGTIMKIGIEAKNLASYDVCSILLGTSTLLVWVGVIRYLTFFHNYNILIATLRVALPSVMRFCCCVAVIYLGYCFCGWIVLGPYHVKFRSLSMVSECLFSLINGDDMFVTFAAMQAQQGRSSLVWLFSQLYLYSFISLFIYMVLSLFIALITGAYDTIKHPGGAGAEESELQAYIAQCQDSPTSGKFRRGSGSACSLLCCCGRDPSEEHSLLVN
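Tet-induced TRPML1-DL cells, 1,500 per well, cultured overnight, were loaded with a no-wash Ca2+ dye for 45–90 min. Calcium fluorescence was recorded on the FDSS for 110 s after compound addition, before the EC80 agonist (4 uM 54-4) was added.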
TRPML1 blocker = qHTS for Inhibitors of the Human Mucolipin Transient Receptor Potential 1 (TRPML1); AID 624415, 2012; Mucolipin-1 (Homo sapiens), Q9GZU1; activity change, negative = inhibition, % (no concentration beside the values); TRPML1-inducible cells, Ca2+ dye fluorescence, FDSS; hits give low values; inhibition of EC80 agonist-evoked calcium signal; actives 0.02% (n = 390,000); in the data active means activity change below about -50%; inconclusive means between about -30% and that limit;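 further: stimulus is agonist 54-4 at its EC80 concentration; on the % scale 0 is the no-effect control and ±100 the full control effect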
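Tet-induced TRPML1-DL cells loaded with Ca8 no-wash calcium dye were read kinetically on FDSS. Compound addition was followed by EC80 agonist 54-4 (4 uM final); inhibition was read over 110 s.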
TRHR enhancer-1 = qHTS for Small Molecule Agonists and Allosteric Enhancers of Human TRH Receptor: Primary Screen for Enhancers; TRHR cells, fluo-8 calcium fluorescence, EC20 TRH enhancement; actives 0.66% (n = 360,000); enhancement, % at 2 µM; Thyrotropin-releasing hormone receptor (Homo sapiens), P34981; in the data active means enhancement above about 30%; further: 0% is about no effect
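TRHR-expressing cells loaded with fluo-8 calcium dye were read kinetically (ex 480/em 530) during compound addition, then stimulated with an EC20 of TRH (10 nM final). Enhancement of the Gq-mediated intracellular calcium response was scored.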
TRHR agonist-1 = qHTS for Small Molecule Agonists and Allosteric Enhancers of Human TRH Receptor: Primary Screen for Agonists; Thyrotropin-releasing hormone receptor (Homo sapiens), P34981; actives 0.18% (n = 360,000); activation, % at 2 µM; TRHR cells, calcium flux fluo-8, FDSS agonist mode; in the data active means activation above about 30%; further: 0% is about no effect
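Steps: seed TRHR cells overnight; add fluo-8 no-wash Ca dye, RT 30 min–1.5 h; record 10 s baseline; pin-transfer compounds; monitor fluorescence 1 cycle/s for the agonist window. Calcium increases flag candidate agonists.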
TRHR enhancer-2 = qHTS for Small Molecule Agonists and Allosteric Enhancers of Human TRH Receptor: Confirmation Screen for Enhancers. TRH receptor cell assay, enhancer confirmation qHTS. shares compounds with TRHR enhancer-1. AID 493076, 2011. activity change, negative = inhibition, % at 46.1 µM. 970 tested, under 10 active;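 further: compound effect scored on response to added TRH at EC20 of 10 nM; 0% is about no effect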
TRHR agonist-2 = qHTS for Small Molecule Agonists and Allosteric Enhancers of Human TRH Receptor: Confirmation Screen for Agonists; AID 493078, 2011; shares compounds with TRHR enhancer-1; Potency, µM (highest dose often 46.1 µM), for the others: top-dose activation, usual class: activators; actives 8% (n = 970); TRHR-expressing cells, agonist activation read-out; further: potency means the concentration at half of the fitted maximal effect; 0% is about no effect; nearly all actives have a fitted effect of over 75% in size
* hit, by the source's call; u = inconclusive; x = no result shown. Unless noted, the call rests on the fitted dose curve; in most records, active means well fitted curve in the direction sought with a large enough effect; inconclusive means small, poorly fitted or top-dose-only effect, or another doubt; inactive means no such curve, though single readings can be large; an effect the other way counts as inactive or inconclusive.

SMILES | TRPML1 ag | TRPML1 blocker | TRHR enhancer-1 | TRHR agonist-1 | TRHR enhancer-2 | TRHR agonist-2
OCCc1ccc(O)c(-n2nc3ccccc3n2)c1 | 0 | -23 | 44* | 0 | 0 | 6%
COc1cc(/C=C2/C(=O)NN(c3cccc(C)c3)C2=O)ccc1OC(=O)c1ccco1 | 1 | -9 | 52* | -1 | -14 | 3%
CCOC(=O)c1c(NC(=O)COC)sc(C(C)=O)c1C | -1 | 3 | 0 | 33* | 13 | -1%
CCC(=O)Nc1ccc2c(c1)C(=O)c1ccccc1C2=O | 0 | -5 | 4 | 0 | x | x
CN(C)c1c2ccccc2nc2c(F)c(F)c(F)c(F)c12 | 3 | -7 | -5 | 0 | x | x
CCc1ccc(S(=O)(=O)/N=C2\C=C(NS(=O)(=O)c3ccccc3)C(=O)c3ccccc32)cc1 | 2 | u | 49* | -1 | -7 | 2%
Cc1ccc(C(=O)CCNc2cccc(Br)c2)o1 | -1 | -3 | 66* | -1 | -10 | 2%
CN1CCN(S(=O)(=O)c2cccc(C(=O)Oc3ccc(C(C)(C)C)cc3)c2)CC1 | 1 | 79 | 50* | 1 | 12 | 2%
O=C(NN=Cc1c(O)ccc2ccccc12)c1ccc2c(c1)OCO2 | 7 | -21 | x | x | x | x
CN(C)C(=O)c1ccc(/C=C/c2ccnc3ccccc23)cc1 | 18 | x | x | x | x | x
O=C(CNC(=O)c1ccc(S(=O)(=O)N2CCCC2)cc1)N/N=C/c1ccccc1Cl | 0 | -8 | 1 | -1 | x | x
COc1cc(NC(=S)NCCc2c[nH]c3ccccc23)c(OC)cc1Cl | 2 | -8 | 49* | 0 | -7 | 2%
Cc1ccc(NC(=O)COC(=O)c2ccccc2OCC(=O)N(C)C)cc1 | -1 | x | x | x | x | x
C=CCN1C(=O)/C(=C2/Sc3ccccc3N2CC)SC1=S | 0 | 9 | -1 | 0 | x | x
Cc1ccc(NC(=O)COC(=O)C2CSC3(C)CCC(=O)N23)cc1S(=O)(=O)N1CCOCC1 (stereo not given) | 0 | 10 | 42* | 2 | -3 | -1%
O=C(NCc1ccccc1)C1CCCN1S(=O)(=O)c1ccc(F)cc1 (stereo not given) | 1 | 5 | 0 | -2 | x | x
Cc1cc(C=C2C(=O)c3ccccc3C2=O)c(C)n1-c1ccc(C(=O)O)cc1 | 1 | 12 | 49* | 5 | -10 | u
COc1ccc(N2C(=O)c3cccc4cccc(c34)C2=O)cc1 | 0 | 20 | -2 | 0 | x | x
Oc1c(Cl)cc(Cl)cc1/C=C/c1ccc2cccc(O)c2n1 | 17 | 2 | -10 | 42* | u | u
O/N=C(/CI)c1ccc2ccccc2c1 | 0 | x | x | x | x | x
CC(C)(C)n1ncc2c(=O)n(Cc3cc(C(F)(F)F)ccc3Cl)cnc21 | 0 | 30 | x | x | x | x
COc1ccc(C)cc1NC(=O)c1cc(S(=O)(=O)NCCC2=CCCCC2)ccc1F | 1 | -7 | 7 | 1 | x | x
COc1ccc(-c2cc(C(=O)NCCc3ccccc3)c3c(-c4ccccc4)[nH]nc3n2)cc1OC | 1 | -5 | 4 | -1 | x | x
CCc1ccc(N2C(=O)CC(c3ccc(F)cc3)C3=C2COC3=O)cc1 (stereo not given) | x | x | 73* | 0 | -6 | 1%
NS(=O)(=O)c1ccc(NC(=O)CN2CCc3ccccc32)cc1 | 1 | 13 | 56* | 0 | -1 | -1%
SMILES | TRPML1 ag | TRPML1 blocker | TRHR enhancer-1 | TRHR agonist-1 | TRHR enhancer-2 | TRHR agonist-2
Nc1ccc(/C=C/c2nc3ccccc3s2)cc1 | 0 | x | x | x | x | x
CCOc1ccccc1NC(=O)c1nc(SCc2ccccc2F)ncc1Cl | 0 | x | x | x | x | x
Cc1ccc(CNC(=O)C2CCCN2S(=O)(=O)c2ccc(F)cc2)cc1 (stereo not given) | -1 | -25 | 47* | -1 | -4 | 2%
O=C(N/N=C/c1c(O)n(-c2ccccc2Cl)c(=O)c2ccccc12)c1cccnc1 | 9 | 8 | 40* | 29 | 8 | u
COc1ccc(Cc2nc3ccc(C(=O)N(C)CCn4ccnc4)cc3o2)cc1OC | 0 | -5 | 41* | -3 | 0 | -1%
O=C(C[N+]1(CCc2ccccc2)CCOCC1)c1cccc([N+](=O)[O-])c1 | 0 | x | x | x | x | x
O=c1[nH]c2cc3ccccc3cc2nc1C(F)(F)F | 11 | -6 | -4 | 29 | -2 | u
N#Cc1c(-c2ccccc2)cc(-c2ccc3c(c2)OCO3)[nH]c1=O | 4 | 42 | 53* | -1 | -6 | 3%
COc1ccc(C(=O)NC2(C(F)(F)F)C(=O)NC(C)=C2C#N)cc1OC (stereo not given) | -1 | -15 | -4 | 0 | x | x
CCCCCCCCCCCCCCCC(C)C1=NCCN1 (stereo not given) | -1 | x | x | x | x | x
CN(c1ccc(C(=O)N2CCN(c3ccc(F)cc3)CC2)cc1)S(C)(=O)=O | 0 | 8 | 56* | 1 | -6 | -1%
COc1ccc(/C=C2\SC(=O)N(CCC(=O)Nc3ccccc3)C2=O)cc1OC | 1 | -22 | 57* | 0 | -3 | 4%
COc1cc(/C=C2\C=Cc3ccccc32)ccc1N(C)C | -1 | x | x | x | x | x
CCCCn1nnnc1NCc1ccc(OC)c(OC)c1OC | 1 | -19 | 45* | 0 | -3 | 2%
Cc1ccc2[nH]c(=O)c3cc(C(=O)NCCc4ccc(Cl)cc4)sc3c2c1 | 1 | 8 | 57* | 2 | 3 | 1%
COc1ccc(C2C(C#N)=C(N)Oc3cc(N)ccc32)cc1 (stereo not given) | 1 | 4 | 63* | 0 | 7 | -1%
COc1ccc(NC(=O)CN(C)C(=O)CNC(=O)c2sc3ccccc3c2Cl)cc1 | 4 | 5 | 45* | 0 | 1 | 1%
CNc1c(NS(=O)(=O)c2ccc(Cl)s2)c(=O)oc2ccccc12 | -1 | 52 | -7 | 1 | x | x
Cc1cn2c(N)c(C=C3C=C(Cl)C(=O)C(Cl)=C3)c(=O)nc2s1 | u | -1 | -3 | 27 | 0 | 9.2µM*
CCC(=O)NC(c1ccco1)c1cc([N+](=O)[O-])c2cccnc2c1O (stereo not given) | x | x | -1 | 1 | x | x
COc1cc2nc(N3CCCN(C)CC3)nc(NC3CCN(Cc4ccccc4)CC3)c2cc1OC | 0 | x | x | x | x | x
Cc1nc2sc(C(c3ccco3)N3CCC(C)CC3)c(O)n2n1 (stereo not given) | 0 | -8 | -2 | 0 | x | x
CCC1CCCCN1CCCNC(=O)c1cn(CC)c2ccc(S(=O)(=O)N3CCc4ccccc4C3)cc2c1=O (stereo not given) | 0 | -20 | 51* | 0 | 1 | 5%
